This note sets out measurements from ChEMBL document CHEMBL4513135, “CO-ADD screening of IQOG CSIS (Spain) compounds”.

Structures are written as SMILES. Entries with a potency or affinity are not part of this list.

The subject of one test is Staphylococcus aureus. Conditions: Concentration 32 ug.mL-1; ASSAY_TEST Inhibition of Bacterial Growth; detection method Absorption (OD600); MEDIA CAMHB; plate type 384well; NBS; CORNING #3640; time 18 hr.
Another test concerns Escherichia coli. Particulars: Concentration 32 ug.mL-1; ASSAY_TEST Inhibition of Bacterial Growth; detection method Absorption (OD600); MEDIA CAMHB; plate type 384well; NBS; CORNING #3640; time 18 hr.

The Inhibition is the change of the read-out against control, counted positive when it falls. Turning to `O=C(Cc1c[nH]c2ccccc12)NN=C1CCCCCC1`, the Inhibition was 10.21% in the test with Staphylococcus aureus and 6.07% in the test with Escherichia coli.

For `Cc1[nH]nc2c1C(c1ccc(O)c(O)c1)C(C#N)=C(N)O2` (configuration not stated), the Inhibition in the test on Staphylococcus aureus was found to be 9.09%; in the test on Escherichia coli it was 8.02%.

Consider `N#CC1=C(N)Oc2c(ccc3ccccc23)C1c1ccc(Cl)c(Cl)c1` (configuration not stated), for which the Inhibition in the test on Staphylococcus aureus is 0.79%; in the test on Escherichia coli, 0.95%.

Take `COc1ccc(-c2cc(-c3cc4ccccc4nc3Cl)cc(=O)[nH]2)cc1`: the results for the Inhibition in the test on Staphylococcus aureus and with Escherichia coli were 22.93% and -12.6%, respectively.

As to `Cc1ccc2[nH]c(=O)c(C=O)cc2c1`, the Inhibition with Staphylococcus aureus was 3.11%; with Escherichia coli it was -7.4%.

Consider `COC1=C(C#N)CCC(=O)N1`, for which the Inhibition in the test with Staphylococcus aureus is 33.45%; in the test on Escherichia coli, -6.96%.

`COc1ccc(-c2cc(-c3cc4c(C)cc(C)cc4nc3Cl)cc(=O)[nH]2)cc1`: the Inhibition with Staphylococcus aureus is 21.85%; with Escherichia coli, -16.03%.

For the compound `CCC(CC)NNC(=O)c1c[nH]c2ccccc12.Cl`, the Inhibition in the test on Staphylococcus aureus worked out at 4.35%; with Escherichia coli it was 0.83%.

Take `COC(=O)C1(NC(=O)c2ccccc2)CC1c1ccccc1` (configuration not stated): the Inhibition with Staphylococcus aureus is listed as 1.83%; in the test with Escherichia coli, -4.02%.

For the compound `C=CCNc1nc(N)c(C#N)cc1C#N`, the results for the Inhibition in the test with Staphylococcus aureus and in the test with Escherichia coli were 40.4% and -12.52%, respectively.

On to `COc1ccc(-c2cc(-c3ccccc3)c(C#N)c(N)n2)cc1`, for which the Inhibition with Staphylococcus aureus is on record as 10.32%; with Escherichia coli, -23.38%.

Regarding `C#CCNc1nc(N)c(C#N)cc1C#N`, the Inhibition is listed as -1.17% in the test with Staphylococcus aureus and -11.19% in the test on Escherichia coli.

As for `CC1Cc2ccccc2N1/N=C/c1ccccc1` (configuration not stated), the Inhibition in the test with Staphylococcus aureus is -5.3%; in the test on Escherichia coli it was -3.55%.

For the compound `COc1ccc(C2c3c(ccc4ccccc34)OC(=NBr)C2(Br)C#N)cc1` (configuration not stated), the Inhibition with Staphylococcus aureus is 37.33%; in the test on Escherichia coli it was -19.75%.

In the case of `C#CCNc1nc(NCCC2CCN(Cc3ccccc3)CC2)c(C#N)cc1C#N`, the Inhibition is -4.51% with Staphylococcus aureus and -8.4% in the test on Escherichia coli.

For `COc1cc(C2c3c(nc4c(c3N)CCCC4)Oc3ccc4ccccc4c32)cc(OC)c1OC` (configuration not stated), the figures for the Inhibition in the test on Staphylococcus aureus and in the test on Escherichia coli were 14.84% and 14.05%, respectively.

Turning to `C=C1CNc2c(C#N)c(-c3ccccc3)c(C#N)c(=N)n21`, the Inhibition in the test on Staphylococcus aureus is 17.65%; in the test with Escherichia coli, -9.94%.

As to `N#Cc1c(N)nc(NCCCCC2CCN(Cc3ccccc3)CC2)c(C#N)c1-c1ccccc1`, the Inhibition is listed as 9.74% with Staphylococcus aureus and -1.09% with Escherichia coli.

As for `CCOC(=O)c1cc2cc(O)ccc2n1C(=O)OC(C)(C)C`, the Inhibition in the test with Staphylococcus aureus came out at 5.1%; with Escherichia coli, 10.33%.

Regarding `O=C(Cc1c[nH]c2ccccc12)NN=Cc1ccccc1`, the Inhibition is listed as 3.3% in the test with Staphylococcus aureus and -3.03% in the test with Escherichia coli.

For `CCOC(=O)C1=C(C)OC(N)=C(C#N)C1c1ccccc1OC` (configuration not stated), the Inhibition is 23.12% in the test on Staphylococcus aureus and -9.51% in the test with Escherichia coli.

On to `COC1=C(C#N)CC(C)C(=O)N1` (configuration not stated), for which the Inhibition with Staphylococcus aureus is on record as 16.96%; in the test with Escherichia coli, -13.94%.

Consider `CCOc1nc(N)c(C#N)cc1C#N.Cl`, for which the Inhibition with Staphylococcus aureus is recorded as -3.52%; with Escherichia coli it was -30.21%.

In the case of `CCCC(C)NNC(=O)Cc1c[nH]c2ccccc12` (configuration not stated), the figures for the Inhibition in the test with Staphylococcus aureus and in the test with Escherichia coli were 1.02% and -9.25%, respectively.

As for `COc1ccc(C2c3c(nc4c(c3N)CCCC4)Oc3ccc4ccccc4c32)c(OC)c1` (configuration not stated), the Inhibition is listed as 15.3% in the test on Staphylococcus aureus and 3.89% in the test with Escherichia coli.

For `O=C(COc1ccc2ccccc2c1)N/N=C/c1c[nH]c2ccccc12`, the Inhibition in the test with Staphylococcus aureus amounted to 3.21%; in the test on Escherichia coli it was 6.84%.

For the compound `N#Cc1c(N)nc(N)c(C#N)c1-c1ccccc1`, the Inhibition in the test with Staphylococcus aureus is listed as 24.97%; in the test on Escherichia coli, -10.66%.

`N#Cc1c(N)nc(NC2CCN(Cc3ccccc3)CC2)c(C#N)c1-c1ccccc1`: the Inhibition with Staphylococcus aureus is 33.89%; in the test with Escherichia coli, -2.79%.

Consider `CCOC(=O)/C(C#N)=C\c1ccc(Cl)cc1`, for which the Inhibition in the test on Staphylococcus aureus is 19.96%; with Escherichia coli, 11.69%.

As for `CCOC(=O)C1=C(C)Nc2nc3c(c(N)c2C1c1ccc([N+](=O)[O-])cc1)CCCC3.Cl` (configuration not stated), the Inhibition was 34.25% in the test with Staphylococcus aureus and -22.43% in the test with Escherichia coli.

For the compound `Cc1ccc(C2c3ccc4ccccc4c3Oc3nc4c(c(N)c32)CCCC4)cc1` (configuration not stated), the Inhibition is on record as -4.73% in the test with Staphylococcus aureus and -12.25% with Escherichia coli.

For the compound `O=C(N/N=C/c1c[nH]c2ccccc12)c1ccco1`, the Inhibition with Staphylococcus aureus came to 13.11%; in the test on Escherichia coli it was 12.98%.

For `COc1ccccc1-c1c(C#N)c(=O)oc2c1ccc1ccccc12`, the Inhibition was 27.34% in the test on Staphylococcus aureus and 19.18% in the test with Escherichia coli.

On to `COc1[nH]c(=O)ccc1C#N`, for which the Inhibition is reported as 31.13% with Staphylococcus aureus and -5.91% in the test on Escherichia coli.

For `CC(C(=O)O)c1c[nH]c2ccccc12` (configuration not stated), the figures for the Inhibition in the test with Staphylococcus aureus and with Escherichia coli were 5.61% and 8.04%, respectively.

Take `Cn1ccnc1C1c2ccc3ccccc3c2Oc2nc3c(c(N)c21)CCCCC3` (configuration not stated): the Inhibition is listed as 17.85% with Staphylococcus aureus and -12.42% in the test with Escherichia coli.

For `CCOC(=O)C1=C(C)NC(N)=C(C#N)C1c1ccc([N+](=O)[O-])cc1` (configuration not stated), the Inhibition is on record as 22.51% with Staphylococcus aureus and -7.02% with Escherichia coli.

`COc1ccccc1C1C(C#N)=C(N)Oc2c1ccc1ccccc21` (configuration not stated): the Inhibition is reported as 19.36% with Staphylococcus aureus and -9.01% with Escherichia coli.

With `CC#CCN(Cc1ccccc1)c1nc(N)c(C#N)c(-c2ccccc2)c1C#N`, the figures for the Inhibition with Staphylococcus aureus and in the test with Escherichia coli were 17.54% and -2.98%, respectively.

`CCOC(=O)c1c(C)[nH]c2ccc(OC)cc12`: the results for the Inhibition with Staphylococcus aureus and with Escherichia coli were -4.64% and 0.02%, respectively.

Turning to `COc1ccccc1C1c2c(ccc3ccccc23)OC(=N)C1(Br)C#N` (configuration not stated), the figures for the Inhibition with Staphylococcus aureus and in the test on Escherichia coli were 32.97% and -9.16%, respectively.
